# Screening data as filed in PubChem BioAssay.
# This excerpt belongs to a sample that is enriched for hits.
# Pf Dd2 inh – qHTS Primary assay for Inhibitors of Plasmodium falciparum Dd2 growth in vitro; Potency, µM (series often up to 28.9 µM), inactives show at the highest dose activity, negative = inhibition, actives largely listed as inhibitors; AID 1347417, 2020; P. falciparum Dd2 growth, SYBR Green, 72 h; actives 4.3% (n = 120,000); active = well fitted inhibition curve with a large enough effect;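 also: plate controls were DMSO vehicle for no effect and reference drug for full effect; nearly all actives have a fitted effect of over 65% in size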
#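 Infected erythrocytes (Dd2, 0.3% parasitemia, 2.5% hematocrit final) are added to compound in RPMI-1640/Albumax II medium, grown 72 h at 37C in low oxygen, then lysed with saponin/Triton-X containing SYBR Green and read by fluorescence.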
# An asterisk follows results filed as active; i = inactive; [ ] = another dose, or the depositor's remark. Potency is read from the fitted curve at half-maximal effect.
SMILES,Pf Dd2 inh
Cc1ccc(OCCSc2nc3ccc(NC(=O)c4cccs4)cc3s2)cc1,1µM*
Cc1nc2c(C(=O)N3CCC(c4cc(CC(=O)O)[nH]n4)CC3)cccc2[nH]1,1%
CC1CCCCN1c1ccc(C(N)=O)cc1NC(=O)CS(C)(=O)=O (configuration not stated),-3%
O=C(c1cn2c(n1)CNCC2)N1C[C@H](c2ccccc2)[C@@H]2[C@H]1C1CCN2CC1,0%
Cc1ccc(-c2noc([C@@H]3Cc4nc[nH]c4CN3C(=O)COCC(=O)O)n2)cc1,11%[44.1 µM]
Cc1ccc(C#N)c(N2CCN(C3CCCC3)C(CCO)C2)n1 (configuration not stated),-20%
CCCN1CCC2(CCN([S+](=O)([O-])c3cccs3)CC2)Oc2ccccc21,11µM*
O=S(=O)(Cc1ccccc1)NC[C@H]1Cn2c(-c3ccc(Cl)cc3)cnc2CO1,-7%[44.1 µM]
CNC(C)c1ccc(Oc2ccccc2)cc1 (configuration not stated),11µM*
COc1cccc(CN2CC[C@H](c3nnc(-c4ccco4)o3)C2)c1,i
CNC(C)c1ccncc1 (configuration not stated),5%[44.1 µM]
CCc1noc(-c2cccn3c(CNC(=O)Cc4ccc(F)cc4)nnc23)n1,i
CN1CCCCCCN(C(=O)Cc2cccnc2)[C@@H]2CCC[C@@H]2C1=O,11%
N#Cc1cccc(C(=O)N2CCCN(C(=O)C3CC3)C(c3ccccc3)CC(=O)NCC2)c1 (configuration not stated),-11%
CCOC(=O)CC1NCCNC1=O (configuration not stated),6%
Cc1ccc(C)c(CN2CCn3c(nn(CCCOc4ccc(F)cc4)c3=O)C2=O)c1,-10%
COc1ccc(C)cc1Nc1nc(-c2cccc(Cl)c2)c2c(n1)-c1ccccc1OC2,62%[0.594 µM]
CC(=O)NCCCC(=O)N1CCC2(CC1)CN(C(C)=O)Cc1ccccc1O2,14%
COCC(=O)N1C[C@@H]2C(=O)N(Cc3ccc4c(c3)OCO4)C(=O)[C@@H]2C1,24%
CO[C@@H]1CCOC[C@H]1NC(=O)c1cc(N2CCCCC2)ccc1Cl,-3%
Cc1ccc(NC(=O)N2CCC(c3nc(CCOCC4CC4)no3)C2)cc1C (configuration not stated),-20%
CN(Cc1ccccc1)C(=O)CN1C(=O)COc2ccc(C(=O)COc3ccc(F)cc3)cc21,i
O=C(CC(c1cccc2c1OCO2)c1c[nH]c2ccccc12)NCc1ccccc1 (configuration not stated),i
O=C(CC1CCCN(c2cnn(CC3CC3)c(=O)c2)C1)NC1CCCCC1 (configuration not stated),i
O=C(Nc1ccc2oc(-c3ccccc3)nc2c1)c1ccc2ccccc2c1,18%
SMILES,Pf Dd2 inh
CC1(C)[C@H](Cc2cc(CN3CCN(c4ccccc4)CC3)on2)C[C@@H]1NCC1CC1,i
C=C[C@H]1CN2CC[C@H]1C[C@@H]2CNS(=O)(=O)Cc1ccccc1,7.1µM*
CCC(=O)Nc1ccc2nc(SCCOc3ccccc3)sc2c1,i
CCOC(=O)N1CCN(Cc2cccc(OCC(O)CN3CCOCC3)c2)CC1 (configuration not stated),1%
CCN1C(=O)C2CC3(CCN(C(=O)Nc4ccc5c(c4)OCCO5)CC3)CN2C1=O (configuration not stated),-29%
COC(=O)c1ccc2nc(C[C@@H]3C[C@@H](C(C)C)[C@H](CNCc4ccccc4F)C=C3C)[nH]c2c1,4.5µM*
COc1ccc(-c2cc3ccc(O)c(CN4CCN(C)CC4)c3oc2=O)cc1OC,11µM*
Cn1cccc1C(=O)N[C@H]1C[C@@H]2C(=O)N[C@H]3CCN(C(=O)Cc4cccs4)[C@@H]3C(=O)N2C1,9%
CNC(C)c1ccccc1F (configuration not stated),60%[44.1 µM]
O=C1CCc2cc(NC(=O)c3cccc(C(F)(F)F)c3)ccc2N1,-5%
Cc1cc(N2CCC3(CCCN(C)C3=O)C2)c2ccccc2n1 (configuration not stated),27%
O=C(c1ccccc1F)N1CCC(N2CCOCC2=O)CC1,15%
CCCN1CCC2(Cc3ccccc3CN(C(=O)C(C)C)C2)C1 (configuration not stated),8.9µM*
NC1CCN(C(=O)C2CCN(c3nc(-c4ccccc4)nc4c3CCC4)CC2)C1 (configuration not stated),-4%
N#Cc1ccc(CN2CCCCCNC(=O)[C@@H]3CCC[C@@H]32)cc1,-20%
OCC1(CC2CC2)CCCN(c2nccc(C(F)(F)F)n2)C1 (configuration not stated),-19%
CC(C)C(=O)N1Cc2ccccc2CC2(CCCN(CC3CCCCC3)C2)C1 (configuration not stated),0.25µM*
COc1ccc2[nH]cc(CCNC(=O)c3cnn(-c4ccc(C)cc4)c3C3CCN(C(=O)OC(C)(C)C)CC3)c2c1,3.2µM*
CCCC(=O)N1CC2(CCCN2CC2CC2)Cc2ccccc21 (configuration not stated),8.9µM*
Cn1cc(-c2cnc3[nH]cc(CC(=O)Nc4ccc(N5CCOCC5)cc4)c3c2)cn1,45%[44.1 µM]
COC(=O)[C@H](NC(=O)C1=C[C@@H](NS(=O)(=O)c2cccc(C(F)(F)F)c2)[C@@H](O)[C@H](O)C1)C(C)C,-16%
COCC(=O)N(C1CCOCC1)C1CCN(S(=O)(=O)c2c(C)noc2C)CC1,-2%
Cc1ccc([C@@H]2CN(C(=O)c3snnc3C)[C@@H]3C4CCN(CC4)[C@@H]32)cc1,14µM*
Cc1c(C(=O)N2CCCCC2)c(S(=O)(=O)NCc2ccc(N(C)C)cc2)c(C)n1C,-17%
COCc1nc(CNC(=O)c2sc3cccc(F)c3c2Cl)no1,-22%
SMILES,Pf Dd2 inh
CN1CC[C@H]2CN(C(=O)c3cnn(C)c3)C[C@@]2(C(=O)O)C1,5%
Cc1ccc(Cl)cc1NC(=O)c1ccc(-c2nc(CSc3ccccc3)c(C)o2)cc1,i
COc1ccc(Cn2c(=O)[nH]c3cc(C(=O)N4CCN(c5ccccc5)CC4)ccc3c2=O)cc1,3%
O=C(Nc1cccc(F)c1)N1Cc2[nH]cnc2C[C@H]1c1nc(-c2ccc(C(F)(F)F)cc2)no1,i
Cc1ccncc1C(=O)N1[C@H]2CC[C@@H]1c1cnc(-c3ccccc3)nc1C2,-25%
CCn1c(=N)n(CC(O)COc2ccccc2)c2ccccc21 (configuration not stated),7.1µM*
CN(C)CCC(=O)N1Cc2ccccc2CC2(CCCN2C)C1 (configuration not stated),2%
CCc1nnc2n1N(C(C)=O)C(c1ccc(C(C)(C)C)cc1)=C(C(C)=O)S2,3.2µM*
COc1ccc([C@H]2C[C@@H](O)[C@@H](O)[C@@H]2NCc2cccc(C#N)c2)cc1,-11%[44.1 µM]
CCOC(=O)C[C@@H]1C[C@@H](C(C)C)[C@H](CNC(=O)c2ccc(C#N)cc2)C=C1C,i
CC[C@H]1CN(C(=O)Nc2cccc(OC)c2)CC[C@H]1CC(=O)N(C)CC#N,i
COc1cc2c(cc1OCc1ccccc1)N(C(=O)c1c[nH]c3ccccc13)CC21CCN(C)CC1,2.5µM*
O=c1c(S(=O)(=O)c2ccccc2)cn(Cc2cccc(F)c2)c2cc(N3CCCC3)c(F)cc12,-14%
O=[S+]([O-])(c1ccccc1)N1CC2(COCCN(Cc3ccccc3)C2)C1,i
COc1ccc(CNC(=O)C(C)Sc2nc(-c3ccccc3)cc(C(F)(F)F)n2)cc1 (configuration not stated),-18%
O=C(O)c1cc2c(s1)CCN(C(=O)c1ccc(F)cc1)C2,20%
CCCCC(=O)OC1=C(C(=O)c2ccccc2)N(CCC)S(=O)(=O)c2ccccc21,-24%
O=C(CCC1N=C2c3ccccc3N=C(SCc3cccc(Cl)c3)N2C1=O)NCc1cccs1 (configuration not stated),82%
